In the library only some 4.3% were active in any assay of this set; here they are far more common.
FGF22 binding = binders of recombinant human FGF22 by thermal shift; SYPRO orange fluorescence; percent of sucrose octasulfate shift, DMSO zero; 340,000 compounds, 1.5% hits; activity (Tm shift, normalised), % at 9.99 µM; Q9HCT0;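 active = mean Tm shift, scaled 0 neutral to 100 positive control, at about 1.3% or above, every replicate too, limit read from the data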
Target sequence (Q9HCT0 whole entry, looked up): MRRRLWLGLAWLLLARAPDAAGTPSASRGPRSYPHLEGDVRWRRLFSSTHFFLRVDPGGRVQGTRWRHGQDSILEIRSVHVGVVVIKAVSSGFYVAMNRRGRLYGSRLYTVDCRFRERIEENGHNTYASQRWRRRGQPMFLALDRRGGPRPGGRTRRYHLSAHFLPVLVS
MITF TRPM1 HTS = increases MITF-driven TRPM1 promoter luciferase signal | activation, % at 12.5 µM | AID 588334 | 300,000 compounds, 0.75% hits | SK-MEL-5 TRPM1-promoter luciferase, 24 h; % of positive control, neutral wells = 0;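 active = mean activation of at least 80% with every replicate also reaching 80%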;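 note: 0% = neutral control wells and 100% = parthenolide positive control wells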
Wnt bcat act = activates Wnt/beta-catenin signaling in a reporter cell assay; activator, plate reader; activation, % at 9.35 µM; 300,000 compounds, 1.2% hits; AID 743398; in the data active = activation above about 30%, passing the limit was not always enough;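 note: 0% = neutral control wells and 100% = positive control wells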
SMARCA2 activ = activators of SMARCA2 function; MG213 cells, MMTV-luciferase reporter, dexamethasone, overnight; activation, % at 9.1 µM; 370,000 compounds, 1% hits; in the data active = activation above about 7.8%;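 note: 0% = vehicle wells and 100% = reference activator wells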
esBAF inh = inhibitors of esBAF chromatin remodeling in mouse ES cells; Bmi1-luciferase knock-in reporter, 24 h; 100% = twice the neutral-well signal; reporter increase, % at 12.5 µM; 350,000 compounds, 2% hits; in the data active = activation above about 40%;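 note: 0% = median of the plate's neutral control wells and 100% = double that signal; a rise in the Bmi1 reporter signal indicates esBAF inhibition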
AF4-AF9 inh = MLL-AF4/AF9 protein interaction inhibition. P42568. AlphaScreen, biotin-AF4 peptide binding to FLAG-AF9. inhibition, % at 10 µM. 350,000 compounds, 0.47% hits;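 active = every replicate reaching a set inhibition limit, whatever the replicate mean, cut at about 25% in these data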;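 note: 0% = plate neutral control median and 100% = total signal loss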
An asterisk follows results filed as active; / = no result given; ! = not confirmed by another sample.

SMILES	FGF22 binding	MITF TRPM1 HTS	Wnt bcat act	SMARCA2 activ	esBAF inh	AF4-AF9 inh
COC(=O)[C@@H]1N[C@@H]2c3ccc(C4=CCCC4)c(=O)n3C[C@@H]2[C@H]1CO	0.1	/	/	/	0.1	0.3
N#Cc1cccc(-c2ccc([C@H]3[C@H](CO)N4CCCCN(C(=O)Cc5cccnc5)C[C@@H]34)cc2)c1	-0.3	/	/	/	7.0	-4.5
Cc1nn(Cc2ccccc2)c(C)c1C(=O)OCC(=O)Nc1cc(S(C)(=O)=O)ccc1Cl	43.2*	15.8	-0.5	6.3	/	3.2
COc1cc2c(cc1OC)-c1c(OC)c(OC)cc3c1C(C2)N(C)CC3 (stereo not drawn)	-0.4	1.2	2.5	3.5	-7.0	14.0
N#Cc1c(N2CCNCC2)nc(-c2ccco2)c2c1CCCC2	1.9*	/	5.7	-2.9	/	3.7
CC(=O)C1C(N2CC2)CC2C3CC=C4CC(O)CCC4(C)C3CCC21C (stereo not drawn)	44.1*	-1.0	-3.7	-3.9	-2.2	1.1
O=C(Cc1ccccc1)N1CC2(C1)[C@H](c1ccccc1)[C@H](CO)N2Cc1cccc(F)c1	-0.1	/	/	/	/	1.7
CSc1ccc(C(=O)C2CCCN(Cc3cnc(SC)nc3)C2)cc1 (stereo not drawn)	43.9*	-8.4	1.5	-1.3	3.6	2.7
O=C(C1CCN(c2nc3ccc(Br)cc3s2)CC1)N1CCC2(CC1)OCCO2	/	19.5	/	1.6	64.1*	/
CC(=NCCc1ccccc1)c1c(O)n(C)c(=O)n(C)c1=O	-0.2	1.9	2.7	-7.1	/	-11.2
COc1ccc(-n2c(-c3ccc(C)cc3)nc3ccccc3c2=O)cc1	-0.1	/	-0.4	1.6	/	0.2
Brc1ccc2[nH]cc(/C=N/N3CCCCC3)c2c1	0.2	3.0	1.6	-0.8	/	25.8*
COC(=O)[C@H]1[C@H](CO)[C@H]2Cn3c(ccc(/C=C/c4ccccc4)c3=O)[C@@H]1N2CC1CCCC1	0.2	/	/	/	9.5	-50.5
C[C@@H]1CN([C@H](C)CO)C(=O)CCCn2nncc2CO[C@H]1CN(C)C(=O)Oc1ccc2ccccc2c1	43.0*!	/	0.1	-2.5	6.1	-2.3
COc1ccc(NC(=S)NC(NC(=O)CF)C(Cl)(Cl)Cl)c([N+](=O)[O-])c1 (stereo not drawn)	/	23.1	/	-1.3	-4.6	/
CCCN1[C@@H]2Cn3c(ccc(-c4ccccc4)c3=O)[C@H]1[C@@H](C(=O)OC)[C@@H]2CO	-0.1	/	/	/	4.4	-1.3
COC(=O)[C@@H]1[C@@H](CO)[C@@H]2Cn3c(ccc(C4=CCCC4)c3=O)[C@H]1N2S(=O)(=O)c1cn(C)cn1	0.1	/	/	/	0.0	-2.1
NC(Cc1ccccc1)[P+](=O)O (stereo not drawn)	/	/	/	0.9	/	/
COc1ccc(N2C(=O)C(=O)N(c3ccc(OC)cc3)P2(=O)N(CCCl)CCCl)cc1	43.1*	5.9	0.6	3.5	7.6	-1.6
Cc1ccnc(NC(=O)CCCc2ccc(N(CCCl)CCCl)cc2)n1	-0.1	-5.8	3.8	0.1	-21.6	25.7*
N#CC1C(C#N)C2CCC1C1C2N1c1ccccc1 (stereo not drawn)	0.0	-6.8	47.1*	0.3	-4.2	-1.2
O=C(Cc1cccnc1)N1CCCCN2[C@H](CO)[C@@H](c3ccc(C#CC4CCCC4)cc3)[C@H]2C1	-0.4	/	/	/	-9.8	3.5
S=C=Nc1cccc(C2(N3CCCCC3)CCCCC2)c1	-0.2	-74.2	0.2	10.6*	-4.5	8.6
C(=NN1CCCCCC1)c1c[nH]c2ccccc12	0.2	-1.6	-2.1	1.4	5.0	-0.3
COC(=O)[C@@H]1[C@@H](CO)[C@@H]2Cn3c(ccc(-c4ccccc4OC)c3=O)[C@H]1N2Cc1ccccc1	/	/	/	/	2.6	/
SMILES	FGF22 binding	MITF TRPM1 HTS	Wnt bcat act	SMARCA2 activ	esBAF inh	AF4-AF9 inh
O=P(O)(O)CN1CCNCCN(CP(=O)(O)O)CCNCC1	43.0*	/	-4.8	7.0	/	-7.0
COC(=O)C[C@H]1CC[C@@H]2NC[C@@H](O)COC[C@H]2O1	-0.1	/	/	/	2.8	-1.6
COC(=O)[C@H]1[C@H](CO)[C@H]2Cn3c(ccc(-c4ccc(F)cc4)c3=O)[C@@H]1N2Cc1cccnc1	-0.1	/	/	/	-4.8	0.4
Cn1c(O)c(Cc2ccc(OCc3ccccc3)cc2)c(=O)n(C)c1=O	-0.3	43.9	33.3*	3.0	14.7	-2.0
COP(=O)(NC(=O)C(Cl)(Cl)Cl)OC	0.1	/	-1.7	0.0	-3.3	27.5*
Fc1ccc(CCNCc2ccc(Br)cc2)cc1	43.6*	1.7	-6.0	-1.5	2.8	-1.1
Clc1ccccc1CN1CCN(c2ccccc2)CC1	/	-0.1	-1.0	3.8	-0.4	/

Screens from PubChem.
